Calls of active or inactive are those of the source. Rule for the calls: active = hit-call score of the fitted dose curve at least 0.9, where 1 is the maximum; inactive = score below 0.9.

Read-out in this test: Interleukin-1 alpha (IL1a), IL1A (gene 3552)
Briefly: BSK_BE3C_IL1a: BioMAP Diversity Plus: BE3C Assay for Interleukin-1 alpha (IL1a) Biomarker Activity (AID 2283016). The note with it: primary human bronchial epithelial cells; actives raise or lower the signal. In outline:
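Measured in human lung primary bronchial epithelial cells: IL-1a by ELISA at 24 h after dosing, with bidirectional fitting against DMSO.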
`CCc1nc(N)nc(N)c1-c1ccc(Cl)cc1`: the outcome was inactive.

The term AC50 denotes the concentration giving half of the maximal activity seen. Consider `CCCCCCC(CCCCCCCCCCC(=O)OCC(COC(C)=O)OC(C)=O)OC(C)=O` (configuration not stated), for which the AC50 was 12.3 µM (active).

Turning to `COC(=O)CCCC(=O)OC`, the outcome was inactive.

Turning to `O=C1c2c(O)cccc2Cc2cccc(O)c21`, the result was inactive.

With `CCCCOC(=O)CCCCC(=O)OCCCC`, the outcome was inactive.

On to `CN(C)CCCN1c2ccccc2Sc2ccc(Cl)cc21`, for which the concentration at half-maximal activity (AC50) is 31.1 µM (active).

`O=C(Oc1ccccc1)c1cccc(C(=O)Oc2ccccc2)c1`: the result was inactive.

For the origin of these results see PubChem BioAssay (EPA / NIEHS).
